Screens from PubChem.
Only some compounds are listed: those with a hit (about 4.6% of all), similar ones and a draw of the others.
tim10-1 inh – inhibits growth of tim10-1 mutant yeast; AID 463190; inhibition, % at 20 µM; S. cerevisiae tim10-1 ts strain growth, BacTiter-Glo, 24 h; actives 2.2% (n = 330,000);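 active means inhibition of at least 40%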;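 further: mutant grown at 25 °C; 0% = DMSO wells with yeast and 100% = wells holding no yeast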
TIM10 inh – TIM10 yeast growth inhibition. S. cerevisiae TIM10 strain growth, BacTiter-Glo luminescence, 24 h. actives 1.4% (n = 330,000). inhibition, % at 10 µM;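 active means inhibition of 40% or more at the single tested concentration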;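 further: wild-type TIM10 isogenic control strain grown at permissive 25 °C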
tim23-1 inh – growth inhibitors of tim23-1 mutant yeast; S. cerevisiae tim23-1 growth, BacTiter-Glo luminescence, 24 h; inhibition, % at 20 µM; actives 1.3% (n = 330,000); AID 463212;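 active means growth inhibition of the mutant yeast at or above 50%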;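 further: temperature-sensitive mutant grown at 25 °C; plate controls were DMSO-treated mutant yeast for no effect and medium wells lacking yeast for full effect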
NLRP3 yeast inh – NALP3 inhibition in yeast | Yeast reconstituted NLRP3/ASC/caspase-1, beta-gal luminescence, 24 h | AID 2825 | inhibition, % at 10 µM | actives 0.39% (n = 330,000);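 active means inhibition of 50% or more; inactive means inhibition below 50%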;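 further: plate controls were induced DMSO wells for no effect and uninduced yeast grown without galactose for full effect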
PfHsp90 yeast 2 – growth inhibition of yeast expressing Plasmodium Hsp90 | inhibition, % at 9.4 µM | S. cerevisiae expressing PfHsp90, BacTiter-Glo ATP, 48 h; yeast lacking PDR1 and PDR3 efflux regulators | actives 0.32% (n = 310,000) | AID 504621;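 active means every replicate shows inhibition above about 80%, whatever the replicate mean, limit read from the data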;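 further: 0% = DMSO neutral controls and 100% = 20 µM radicicol positive controls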
SKKanGAS inh – inhibitors of SKKanGAS S. pyogenes growth in kanamycin (SK-promoter or general growth effect). AID 1662. BacTiter-Glo, 6 h. inhibition, % at 7.5 µM. actives 1.3% (n = 300,000);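 active means mean replicate score, as percent of positive control median, at least 50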;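 further: strain carries kanamycin resistance gene driven by streptokinase promoter and grows in 40 µg/ml kanamycin; loss of luminescence reflects streptokinase promoter inhibition or plain growth inhibition; 0% = median of DMSO wells and 100% = positive control at its reference dose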
TIM10 conf – TIM10 yeast growth inhibition, confirmed; shares compounds with TIM10 inh; S. cerevisiae tim10 strain growth, BacTiter-Glo luminescence, 24 h; inhibition, % at 10 µM; actives 63% (n = 4,600); AID 463215;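 active means inhibition of yeast growth at or above a set limit in either of two replicates at 10 µM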;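 further: this counterscreen used the strain with wild-type TIM10; 0% = yeast with DMSO and 100% = medium wells lacking yeast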
* = called active by the depositor; . = no result shown.

SMILES | tim10-1 inh | TIM10 inh | tim23-1 inh | NLRP3 yeast inh | PfHsp90 yeast 2 | SKKanGAS inh | TIM10 conf
CC12CCC(c3nnc(SCC(=O)Nc4cccc5ccccc45)nc31)C2(C)C (stereo not given) | 36 | 46* | 38 | -1 | -7 | 3 | 24
CNc1[nH]c(=O)[nH]c(=O)c1N=Nc1cc(Cl)ccc1Cl | 3 | -8 | -11 | 2 | . | 5 | .
Cc1[nH]nc(N=CC2=C(O)CC(c3ccco3)CC2=O)c1-c1ccc(Cl)cc1 (stereo not given) | 25 | 21 | 27 | 3 | 3 | 13 | .
Cc1ccc(S(=O)(=O)N2[C@@H](c3ccc(Br)cc3)C(C(=O)O)=CC[C@H]2c2cccs2)cc1 | 12 | 96* | 12 | 22 | -22 | . | 5
O=C(NC1C2CC3CC(C2)CC1C3)C1CC1 (stereo not given) | 3 | 6 | 6 | 37 | -44 | 2 | .
S=C(NCCc1ccccc1)N/N=C/c1cccs1 | 33 | 41* | 42 | 18 | . | 29 | 38*
Cc1cccc(N2CCN(C(c3ccccc3)c3nnnn3C(C)(C)C)CC2)c1C (stereo not given) | 19 | 41* | 17 | 20 | -17 | 5 | 4
COc1ccc(N2CCN(CCCNC(=O)Cn3c(=O)c4cccn4c4ccccc43)CC2)cc1 | 4 | 46* | 1 | 11 | 7 | 0 | 9
CC(C)C(c1nnnn1Cc1ccco1)N1CCN(c2nc3ccccc3s2)CC1 (stereo not given) | 28 | 45* | 21 | 8 | 16 | 12 | -25
Cc1cc(C)nc(SCC(=O)Nc2nc(-c3ccccc3)c(-c3ccccc3)o2)n1 | -51 | -11 | 1 | -18 | -25 | 24 | .
COc1ccc(Br)cc1C(=O)Nc1cccc(C)c1 | 4 | -11 | 4 | 28 | 0 | 0 | .
Cc1ccc(C(=O)Nc2ccc3c(c2)nc2n3CCSC2)cc1 | 26 | 63* | 42 | 19 | 0 | -2 | 65*
Cc1ccccc1C(=O)NC(=S)N(CCO)Cc1ccccc1 | 4 | -6 | 12 | 22 | 18 | 0 | .
C/C(=N\NC(=S)NCc1ccccc1)c1ccco1 | 17 | 23 | -18 | -15 | -11 | 22 | .
Cc1ccc(C(=O)N2CCN(S(=O)(=O)c3ccccc3)CC2)s1 | 8 | -7 | 0 | -1 | -6 | 10 | .
Cc1cc(C)cc(OCC(=O)OCC(=O)Nc2cc(C)nn2-c2ccccc2)c1 | 4 | 83* | -6 | 12 | 20 | . | 4
COc1cnc(-c2ccccn2)nc1Oc1ccc(Cl)c2ccccc12 | 37 | 53* | 40 | 34 | . | 93* | 41*
O=C(N/N=C\C=C\c1ccco1)c1cc(-c2ccc3ccccc3c2)n[nH]1 | 16 | 52* | 8 | 5 | 10 | 23 | 40*
O=C(Nc1ccccc1)Nc1cccc(Cl)c1Cl | 20 | 45* | 40 | 25 | 31 | 5 | 18
CCC(=O)Nc1ccc(C(=O)OCc2ccc(Cl)c(Cl)c2)cc1 | 10 | 4 | 3 | 16 | -19 | -4 | .
COc1cccc(/C=C/C(=O)c2cccc([N+](=O)[O-])c2)c1 | 40 | 19 | 49 | 6 | 0 | -5 | .
O=c1c2ccccc2c(-c2cccc(C(F)(F)F)c2)nn1-c1ccccc1 | 15 | -22 | 34 | 9 | -29 | 1 | .
CCCCNC(=O)Nc1nc2ccc(CC)cc2s1 | 35 | 40 | 28 | 18 | . | 0 | 30
O=C(Oc1coc(CSc2ncccn2)cc1=O)c1ccc(Br)o1 | 37 | 44* | 25 | -4 | -8 | -3 | 18
COc1ccc(/C(N)=N/OC(=O)Cc2ccc(C)cc2)cc1OC | 19 | 9 | 21 | 30 | 28 | -3 | .
SMILES | tim10-1 inh | TIM10 inh | tim23-1 inh | NLRP3 yeast inh | PfHsp90 yeast 2 | SKKanGAS inh | TIM10 conf
Cc1cc(C)c(NC(=O)C2CCCN2CCOC(=O)c2cccc([N+](=O)[O-])c2)c(C)c1 (stereo not given) | 36 | 41* | 39 | 3 | -4 | -12 | 17
CSc1cc(-c2ccc(Cl)cc2)c(C(=O)NN)s1 | 25 | 44* | -17 | -7 | . | 20 | 27*
O=C(Nc1ccc(F)cc1)C1CC2CCC1C2 (stereo not given) | 19 | -3 | 17 | 21 | -8 | -1 | .
Cc1ccc2nc(/C(C#N)=C\c3ccc([N+](=O)[O-])o3)[nH]c2c1 | 17 | 84* | 29 | -15 | 105* | 89* | 95*
CC1CCCCC1NC(=S)NC(=O)c1sc2ccccc2c1Cl (stereo not given) | 5 | 1 | 6 | -6 | -42 | 5 | .
CC1CC(C)CN(C(=O)CCCn2c(=S)[nH]c3ccccc3c2=O)C1 (stereo not given) | 29 | 43* | 42 | 17 | -31 | 6 | 19
O=C1CCC(C(=O)OCC(=O)N2N=C3/C(=C/c4ccccc4)CCCC3C2c2ccccc2)N1 (stereo not given) | 18 | 42* | 29 | 2 | . | 4 | 19
O=C(/C=C/c1ccc(Br)cc1)c1ccc(NC2=NCCCS2)cc1 | 35 | 52* | 37 | 21 | 12 | 11 | 29
C=CCn1c(C(C)NC(=O)COC)nc2ccccc21 (stereo not given) | -3 | 97* | 3 | 11 | 21 | -4 | -19
Cc1nn(-c2ccccc2)c(C)c1Cc1ccc(O)cc1 | 23 | 3 | 40 | 36 | 18 | -2 | .
O=C(NCCO)c1cc2c([nH]c3ccccc32)c(-c2ccc(F)cc2)n1 | 29 | 29 | 34 | 7 | -10 | 21 | .
COc1ccccc1C1(CC(=O)N2CCCCC2)CCOC(C(C)C)C1 (stereo not given) | 35 | 48* | 34 | 5 | -2 | -1 | 17
COc1ccc(-c2nc3ccccc3c(=O)n2CCOc2c(C)cccc2C)cc1 | 9 | 10 | 6 | -10 | -11 | 4 | .
Cc1ccc(C(=O)NC(=S)Nc2ccccc2N2CCCC2)cc1[N+](=O)[O-] | 32 | 43* | 44 | 13 | -7 | 4 | -39
COc1ccc(N2CC(C(=O)NCCc3ccc(Cl)cc3)CC2=O)cc1 (stereo not given) | 11 | 2 | 11 | 3 | 3 | -1 | .
CCN(CC)S(=O)(=O)c1ccc(NC(=O)C2COc3ccccc3O2)cc1 (stereo not given) | 39 | 40* | 36 | -3 | 0 | 3 | 35*
CCS(=O)(=O)c1ncc(Cl)c(C(=O)Nc2ccc(C)cc2)n1 | -24 | -6 | 46 | 37 | -4 | -23 | .
CN(c1ccccc1)S(=O)(=O)c1ccc(NC(=S)NC(=O)C2CC2)cc1 | 32 | 41* | 34 | -4 | -11 | 5 | -3
COc1ccc(N(CC(=O)Nc2cc(Cl)ccc2OC)S(=O)(=O)c2c(C)[nH]c(=O)[nH]c2=O)cc1 | -8 | 44* | 0 | -1 | -9 | 10 | -3
O=C(CN(Cc1ccco1)C(=O)c1cccc(F)c1)Nc1ccccc1C(F)(F)F | . | . | . | . | 0 | . | .
CCN(CC)C(c1ccc(F)cc1)c1nnnn1C1CCCCC1 (stereo not given) | 31 | 25 | 27 | 21 | 3 | 10 | .
